Data on eight compounds can be found in PubChem BioAssay (EPA / NIEHS).

Assay [1] in a line: CEETOX_H295R_OHPROG: CeeTox H295R High-throughput Steroidogenesis Assay for OH-Progesterone (OHPROG) (AID 2283435).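 Note: human adrenal H295R cells primed 48 h with 10 µM forskolin.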 The settings on record: actives raise or lower the signal. The gist of the method: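 H295R adrenal cells prestimulated 48 h with 10 uM forskolin, then exposed 48 h to chemical (0.1% DMSO final). 17alpha-hydroxyprogesterone in medium quantified by HPLC-MS/MS; bidirectional fit versus DMSO, with MTT viability measured in the same wells.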

Assay [2] in a line: CEETOX_H295R_CORTIC: CeeTox H295R High-throughput Steroidogenesis Assay for Corticosterone (CORTIC) (AID 2283437).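 Note: corticosterone secreted into medium quantified by mass spectrometry.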 The settings on record: actives raise or lower the signal. The gist of the method:
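Corticosterone secreted into medium is measured by reverse-phase HPLC with tandem MS following liquid-liquid extraction. Cells are forskolin-stimulated (10 uM, 48 h) before 48 h test exposure; activity fitted in both directions against DMSO.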

Assay [3] in a line: CEETOX_H295R_CORTISOL: CeeTox H295R High-throughput Steroidogenesis Assay for Cortisol (AID 2283438).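 Note: cortisol secreted into medium quantified by LC-MS/MS.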 The settings on record: actives raise or lower the signal. The essentials:
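Forskolin-primed H295R cells (10 uM, 48 h) treated 48 h with test chemical in 0.1% DMSO. Cortisol in medium quantified by MTBE extraction and HPLC-MS/MS; bidirectional fit vs DMSO, MTT viability in same wells.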

The nature of assay [4]: CEETOX_H295R_DOC: CeeTox H295R High-throughput Steroidogenesis Assay for DOC (AID 2283439). The settings on record: actives raise or lower the signal. The gist of the method:
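H295R cells prestimulated 48 h with 10 uM forskolin, then exposed 48 h to test chemical (0.1% DMSO final). Medium 11-deoxycorticosterone measured by HPLC-MS/MS after MTBE extraction; bidirectional fit vs DMSO, viability checked by MTT in same wells.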

Assay [5] is described as follows: CEETOX_H295R_ESTRADIOL: CeeTox H295R High-throughput Steroidogenesis Assay for Estradiol (AID 2283440).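 Note: estradiol secreted into medium quantified by LC-MS/MS after dansyl derivatisation.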 The settings on record: actives raise or lower the signal. The essentials: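 Following OECD 456 with minor changes, H295R cells received 10 uM forskolin for 48 h and then test chemical for 48 h. Hormone output was read by HPLC-MS/MS, with cytotoxic concentrations diluted until MTT viability reached ≥70%.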

Assay [6] is described as follows: CEETOX_H295R_ESTRONE: CeeTox H295R High-throughput Steroidogenesis Assay for Estrone (AID 2283441).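 Note: estrone secreted into medium measured by LC-MS/MS after dansyl derivatization.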 The settings on record: actives raise or lower the signal. The gist of the method: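 H295R cells prestimulated 48 h with 10 uM forskolin, then exposed 48 h to chemicals in 0.1% DMSO final; estrone in medium extracted with MTBE, dansyl-derivatized, quantified by HPLC-MS/MS; bidirectional fitting versus DMSO, viability by MTT.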

Assay [7] can be described thus: CEETOX_H295R_PROG: CeeTox H295R High-throughput Steroidogenesis Assay for Progesterone (PROG) (AID 2283442).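 Note: human H295R adrenal cells primed with 10 µM forskolin before dosing.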 The settings on record: actives raise or lower the signal. The essentials:
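Adrenal H295R line, forskolin-stimulated (10 uM, 48 h) before dosing. 48 h exposure, 0.1% DMSO vehicle. Secreted progesterone by reverse-phase HPLC with ESI+ MS/MS quantification; DMSO-normalised bidirectional curve fit.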

Read-out in assay [8]: Tumor necrosis factor receptor superfamily member 6 (Homo sapiens) (UniProt P25445)
The assay is described as follows: LTEA_HepaRG_FAS: Life Technologies and Expression Analysis (LTEA) Assay for Fas cell surface death receptor (FAS) using HepaRG (AID 2283447). The settings on record: mRNA level, 48 h; actives raise or lower the signal. The gist of the method:
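FAS transcript level was measured by TaqMan qRT-PCR against three housekeeping genes after 48 h chemical exposure. Cells were HepaRG, 0.5% DMSO vehicle, with a top concentration of 100 uM and half-log dilutions over eight points, in duplicate.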

Read-out in assay [9]: Fatty acid synthase (Homo sapiens) (UniProt P49327)
Kind of assay: LTEA_HepaRG_FASN: Life Technologies and Expression Analysis (LTEA) Assay for Fatty Acid Synthase (FASN) using HepaRG (AID 2283448). The settings on record: mRNA level, 48 h; actives raise or lower the signal. The gist of the method: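 Differentiated HepaRG cells in serum-free induction medium exposed 48 h in duplicate to eight half-log concentrations, top 100 uM, 0.5% DMSO. FASN mRNA by qRT-PCR normalised to ACTB, GAPDH, POLR2A; bidirectional fit versus DMSO.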

Read-out in assay [10]: Cyclin D2 (CCND2), CCND2 (gene 894)
Kind of assay: LTEA_HepaRG_CCND2: Life Technologies and Expression Analysis (LTEA) Assay for Cyclin D2 (CCND2) using HepaRG (AID 2283449). The settings on record: mRNA level, 48 h; actives raise or lower the signal. The gist of the method:
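Read-out is CCND2 mRNA level measured by qRT-PCR in human HepaRG liver cells and normalised to three housekeeping genes. Chemicals were applied for 48 h at up to 100 uM, with gain or loss fitted relative to 0.5% DMSO.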

Read-out in assay [11]: Cyclin Dependent Kinase Inhibitor 1A (CDKN1A), CDKN1A (gene 1026)
Kind of assay: LTEA_HepaRG_CDKN1A: Life Technologies and Expression Analysis (LTEA) Assay for Cyclin Dependent Kinase Inhibitor 1A (CDKN1A) using HepaRG (AID 2283450). The settings on record: mRNA level, 48 h; actives raise or lower the signal. The essentials:
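Cryopreserved HepaRG cells were plated and cultured 48 h, then switched to serum-free induction medium. Chemicals (eight half-log concentrations, top 100 uM, 0.5% DMSO) were applied for 48 h. Lysates underwent qRT-PCR for CDKN1A with housekeeping normalization.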

Read-out in assay [12]: Cyclin D1 (CCND1), CCND1 (gene 595)
The assay is described as follows: LTEA_HepaRG_CCND1: Life Technologies and Expression Analysis (LTEA) Assay for Cyclin D1 (CCND1) using HepaRG (AID 2283451). The settings on record: mRNA level, 48 h; actives raise or lower the signal. The gist of the method:
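Human liver HepaRG line; 48 h dosing, 8 conc. ≤100 uM, 0.5% DMSO; TaqMan qRT-PCR mRNA, 3 housekeeping genes; bidirectional curve fit vs DMSO.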

Read-out in assay [13]: flavin-containing dimethylaniline monooxygenases 3 (FMO3), FMO3 (gene 2328)
The assay is described as follows: LTEA_HepaRG_FMO3: Life Technologies and Expression Analysis (LTEA) Assay for flavin-containing dimethylaniline monooxygenases 3 (FMO3) using HepaRG (AID 2283453). The settings on record: mRNA level, 48 h; actives raise or lower the signal. The gist of the method: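 Differentiated HepaRG cells in serum-free induction medium, exposed 48 h in duplicate to 8 half-log concentrations up to 100 uM in 0.5% DMSO. FMO3 mRNA by qRT-PCR, normalized to ACTB, GAPDH, POLR2A; bidirectional fit vs DMSO.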

Read-out in assay [14]: Cytochrome P450 (CYP1A1), CYP1A1 (gene 1543)
The assay is described as follows: LTEA_HepaRG_CYP1A1: Life Technologies and Expression Analysis (LTEA) Assay for Cytochrome P450 (CYP1A1) using HepaRG (AID 2283454). The settings on record: mRNA level, 48 h; actives raise or lower the signal. The gist of the method:
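Induction of CYP1A1 mRNA in a human hepatic cell line was measured 48 h after dosing, with 1 mM phenobarbital as induction positive control and 0.5% DMSO vehicle as baseline for bidirectional curve fitting.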

Read-out in assay [15]: CFLAR gene, CFLAR (gene 8837)
The assay is described as follows: LTEA_HepaRG_CFLAR: Life Technologies and Expression Analysis (LTEA) Assay for CFLAR gene using HepaRG (AID 2283455). The settings on record: mRNA level, 48 h; actives raise or lower the signal. The essentials:
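HepaRG, 48 h exposure, 8-pt conc-response (100 uM top, half-log), 0.5% DMSO vehicle, duplicates. CFLAR expression by qRT-PCR; ACTB/GAPDH/POLR2A normalization; gain or loss fit vs DMSO baseline.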

Read-out in assay [16]: Forkhead box O1 (FOXO1), FOXO1 (gene 2308)
The assay is described as follows: LTEA_HepaRG_FOXO1: Life Technologies and Expression Analysis (LTEA) Assay for Forkhead box O1 (FOXO1) using HepaRG (AID 2283456). The settings on record: mRNA level, 48 h; actives raise or lower the signal. The essentials:
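Readout is FOXO1 transcript level by multiplexed qRT-PCR against three housekeeping genes, curve-fitted in both directions relative to 0.5% DMSO vehicle. Human HepaRG cultures received chemicals for 48 h, up to 100 uM in half-log steps.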

Read-out in assay [17]: growth arrest and DNA damage 45 (GADD45A), GADD45A (gene 1647)
The assay is described as follows: LTEA_HepaRG_GADD45A: Life Technologies and Expression Analysis (LTEA) Assay for growth arrest and DNA damage 45 (GADD45A) using HepaRG (AID 2283458). The settings on record: mRNA level, 48 h; actives raise or lower the signal. The gist of the method:
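Differentiated HepaRG cells exposed 48 h in serum-free induction medium to 8 concentrations, top 100 uM in half-log steps, 0.5% DMSO. GADD45A mRNA quantified by qRT-PCR, normalized to ACTB, GAPDH and POLR2A; bidirectional fit versus DMSO.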

Usually AC50 stands for the midpoint of the concentration-response curve, whichever way the signal moves.

Calls of active or inactive are those of the source. Rule for the calls: active = hit-call score of the fitted dose curve at least 0.9, where 1 is the maximum; inactive = score below 0.9.

Chain of Fatty acid synthase (Homo sapiens) (P49327 whole entry, looked up): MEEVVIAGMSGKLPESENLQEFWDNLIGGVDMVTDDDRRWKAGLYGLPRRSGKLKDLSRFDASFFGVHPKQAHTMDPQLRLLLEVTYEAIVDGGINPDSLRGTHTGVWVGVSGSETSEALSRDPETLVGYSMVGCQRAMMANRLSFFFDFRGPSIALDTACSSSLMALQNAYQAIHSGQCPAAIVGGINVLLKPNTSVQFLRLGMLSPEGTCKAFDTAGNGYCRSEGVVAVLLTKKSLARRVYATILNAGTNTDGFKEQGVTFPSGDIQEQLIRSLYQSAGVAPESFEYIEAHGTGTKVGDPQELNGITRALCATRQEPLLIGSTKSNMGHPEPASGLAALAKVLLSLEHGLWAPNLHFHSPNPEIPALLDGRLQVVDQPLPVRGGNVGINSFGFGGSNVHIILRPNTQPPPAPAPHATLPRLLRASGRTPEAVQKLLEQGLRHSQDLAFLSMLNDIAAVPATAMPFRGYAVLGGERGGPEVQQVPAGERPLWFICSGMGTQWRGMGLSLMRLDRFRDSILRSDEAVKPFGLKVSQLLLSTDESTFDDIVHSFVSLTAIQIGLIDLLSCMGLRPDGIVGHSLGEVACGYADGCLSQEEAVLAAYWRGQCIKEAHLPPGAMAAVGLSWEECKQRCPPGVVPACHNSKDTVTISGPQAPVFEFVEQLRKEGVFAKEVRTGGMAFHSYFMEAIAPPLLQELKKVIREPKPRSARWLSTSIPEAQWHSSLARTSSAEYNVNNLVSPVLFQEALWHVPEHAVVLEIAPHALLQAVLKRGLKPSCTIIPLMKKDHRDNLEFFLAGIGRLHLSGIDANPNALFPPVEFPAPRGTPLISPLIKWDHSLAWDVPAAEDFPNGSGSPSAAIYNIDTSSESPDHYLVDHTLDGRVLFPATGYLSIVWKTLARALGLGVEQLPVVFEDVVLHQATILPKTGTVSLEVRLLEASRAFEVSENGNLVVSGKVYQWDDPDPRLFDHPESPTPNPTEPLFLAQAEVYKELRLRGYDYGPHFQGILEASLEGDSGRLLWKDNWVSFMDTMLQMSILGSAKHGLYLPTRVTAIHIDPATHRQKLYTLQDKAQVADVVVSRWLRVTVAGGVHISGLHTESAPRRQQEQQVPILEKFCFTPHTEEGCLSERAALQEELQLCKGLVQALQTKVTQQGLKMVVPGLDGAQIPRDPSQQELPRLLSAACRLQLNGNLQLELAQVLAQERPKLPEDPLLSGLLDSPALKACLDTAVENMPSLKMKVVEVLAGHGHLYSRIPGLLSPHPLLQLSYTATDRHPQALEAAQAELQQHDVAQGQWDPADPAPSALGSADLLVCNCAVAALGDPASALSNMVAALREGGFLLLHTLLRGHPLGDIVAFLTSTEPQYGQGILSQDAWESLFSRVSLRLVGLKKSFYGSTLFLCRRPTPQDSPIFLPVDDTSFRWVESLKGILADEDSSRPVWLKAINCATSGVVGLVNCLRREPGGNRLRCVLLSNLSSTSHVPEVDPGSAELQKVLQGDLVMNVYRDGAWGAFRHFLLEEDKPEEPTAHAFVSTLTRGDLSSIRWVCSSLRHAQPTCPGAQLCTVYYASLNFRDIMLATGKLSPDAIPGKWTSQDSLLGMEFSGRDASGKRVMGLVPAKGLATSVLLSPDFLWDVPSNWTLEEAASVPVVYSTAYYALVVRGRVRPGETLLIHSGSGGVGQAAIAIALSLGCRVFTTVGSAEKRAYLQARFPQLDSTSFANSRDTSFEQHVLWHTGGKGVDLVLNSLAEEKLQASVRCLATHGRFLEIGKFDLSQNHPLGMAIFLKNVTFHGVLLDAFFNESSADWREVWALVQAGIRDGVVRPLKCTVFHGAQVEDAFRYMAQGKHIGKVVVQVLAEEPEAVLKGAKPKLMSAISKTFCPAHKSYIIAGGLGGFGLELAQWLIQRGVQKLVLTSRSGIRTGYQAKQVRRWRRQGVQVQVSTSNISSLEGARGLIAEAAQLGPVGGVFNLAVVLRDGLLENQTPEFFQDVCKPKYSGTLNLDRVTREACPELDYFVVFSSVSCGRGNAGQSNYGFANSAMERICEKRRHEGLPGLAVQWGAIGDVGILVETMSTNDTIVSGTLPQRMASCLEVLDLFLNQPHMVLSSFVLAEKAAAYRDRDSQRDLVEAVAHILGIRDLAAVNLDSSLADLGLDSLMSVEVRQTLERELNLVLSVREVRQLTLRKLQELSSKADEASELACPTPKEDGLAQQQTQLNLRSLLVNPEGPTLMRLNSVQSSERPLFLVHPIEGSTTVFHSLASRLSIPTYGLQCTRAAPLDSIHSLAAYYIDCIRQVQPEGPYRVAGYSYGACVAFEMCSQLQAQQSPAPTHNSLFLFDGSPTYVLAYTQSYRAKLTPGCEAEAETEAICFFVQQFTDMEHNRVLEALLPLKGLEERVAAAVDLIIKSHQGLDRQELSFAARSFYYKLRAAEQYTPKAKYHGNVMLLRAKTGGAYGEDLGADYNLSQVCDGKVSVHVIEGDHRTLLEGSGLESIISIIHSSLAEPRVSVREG

In the case of `Oc1ccc(I)cc1`, the concentration at half-maximal activity (AC50) in [1] is 18.6 µM (active); in assay [7], 17 µM (active). The result in assay [2], in [3], in assay [4], in [5] and in assay [6] was inactive.
Regarding `O=[N+]([O-])c1ccc(Cl)c(Cl)c1`, the compound was classed as inactive in assay [8], in assay [9], in assay [10], in assay [11], in assay [12] and in assay [13]. Also, the result in assay [15], in assay [16] and in assay [17] was inactive. In addition, the AC50 in assay [14] was 5.16 µM (active).
`CCOP(=S)(OCC)SCSCC`: the compound was classed as inactive in [8], in assay [9], in [11], in assay [12], in [13] and in assay [15]. For the same compound, the result in assay [16] and in assay [17] was inactive. Moreover, the AC50 in [14] is 66.7 µM (active).
With `CCN(CC)c1ccccc1`, the compound was classed as inactive in assay [8], in assay [9], in assay [10], in assay [11], in [12] and in [13]. The compound was called inactive in [15], in assay [16] and in [17]. For the same compound, the AC50 in [14] was 50 µM (active).
Regarding `CCOS(=O)(=O)OCC`, the result in assay [8], in assay [9], in assay [10], in assay [11], in assay [12] and in assay [13] was inactive. Moreover, the compound was classed as inactive in assay [14], in assay [15], in assay [16] and in assay [17].
Regarding `COCCOCCO`, the result in assay [8], in assay [9], in [11], in [12], in [13] and in assay [14] was inactive. Moreover, the compound was classed as inactive in assay [15], in assay [16] and in assay [17].
Turning to `ClC(Cl)(Cl)c1ccccc1`, the compound was classed as inactive in [8], in assay [9], in assay [10], in assay [11], in assay [12] and in [13]. In addition, the compound was called inactive in [14], in assay [15], in [16] and in [17].
With `c1nc[nH]n1`, the compound was called inactive in assay [8], in assay [9], in assay [11], in assay [12], in assay [13] and in assay [15]. Also, the result in assay [16] and in assay [17] was inactive. For the same compound, the AC50 was 35.3 nM (active) in assay [10] and 0.146 µM (active) in [14].
